High-throughput results deposited in PubChem BioAssay by National Center for Advancing Translational Sciences (NCATS).
In the library only some 3% were active in any assay of this set; here they are far more common.
LDHA inh = inhibitors of human lactate dehydrogenase A; P00338; purified LDHA, NADH/diaphorase-resazurin fluorescence; hits give low values; activity change, % (values are at about 110 or 230 µM); hit rate 0.15% among 480,000; AID 1347041; in the data active = activity change below about -30%; inconclusive = mostly about -25% to -30%;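 note: plate controls were DMSO wells for no effect and wells without enzyme for full effect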
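Human LDH5 (2 nM) was incubated with 0.06 mM NADH and 0.2 mM pyruvate for 5 min at room temperature in Tris pH 7.4. Remaining NADH was coupled through diaphorase/resazurin, and resorufin fluorescence was read at 0 and 20 min.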
ClpP mod = qHTS Assay for Activators of ClpP; Potency, µM (top dose mostly 57.5 µM), inactives show top-dose activity change, negative = active; purified B. subtilis ClpP, FRET peptide cleavage, 20 min; AID 651965, 2013; hit rate 1.9% among 340,000; ATP-dependent Clp protease proteolytic subunit (Bacillus subtilis (strain 168)), P80244; active = well fitted falling curve with a large enough effect; inconclusive = small, poorly fitted or top-dose-only effect; inactive = no such curve, though single readings can be large or run the other way; note: potency is the fitted concentration of half-maximal effect; the source files actives as falling curves though it sought activators and does not explain the sign; nearly all actives have a fitted effect of over 65% in size
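Buffer: 100 mM Tris/HCl pH8, 100 mM KCl, 0.05% low protease BSA, 2.5% glycerol, 0.01% Tween-20. ClpP 10 microg/mL final; 20 min RT; delta FRET normalized to ADEP and DMSO controls.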
KCNH2 WT inh = blocks the wildtype human KCNH2 potassium channel | AID 720551 | U2OS, BacMam KCNH2, thallium flux FluxOr; hits give low values | activity change, % at 1.84 µM | hit rate 0.37% among 340,000 | Q12809;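 active = maximum activity change below -70%; inconclusive = maximum activity change between -70% and -50%; inactive = maximum activity change above -50%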; note: % is set by controls: 0 for no effect and ±100 for the full control effect
Target sequence (Q12809 whole entry, looked up): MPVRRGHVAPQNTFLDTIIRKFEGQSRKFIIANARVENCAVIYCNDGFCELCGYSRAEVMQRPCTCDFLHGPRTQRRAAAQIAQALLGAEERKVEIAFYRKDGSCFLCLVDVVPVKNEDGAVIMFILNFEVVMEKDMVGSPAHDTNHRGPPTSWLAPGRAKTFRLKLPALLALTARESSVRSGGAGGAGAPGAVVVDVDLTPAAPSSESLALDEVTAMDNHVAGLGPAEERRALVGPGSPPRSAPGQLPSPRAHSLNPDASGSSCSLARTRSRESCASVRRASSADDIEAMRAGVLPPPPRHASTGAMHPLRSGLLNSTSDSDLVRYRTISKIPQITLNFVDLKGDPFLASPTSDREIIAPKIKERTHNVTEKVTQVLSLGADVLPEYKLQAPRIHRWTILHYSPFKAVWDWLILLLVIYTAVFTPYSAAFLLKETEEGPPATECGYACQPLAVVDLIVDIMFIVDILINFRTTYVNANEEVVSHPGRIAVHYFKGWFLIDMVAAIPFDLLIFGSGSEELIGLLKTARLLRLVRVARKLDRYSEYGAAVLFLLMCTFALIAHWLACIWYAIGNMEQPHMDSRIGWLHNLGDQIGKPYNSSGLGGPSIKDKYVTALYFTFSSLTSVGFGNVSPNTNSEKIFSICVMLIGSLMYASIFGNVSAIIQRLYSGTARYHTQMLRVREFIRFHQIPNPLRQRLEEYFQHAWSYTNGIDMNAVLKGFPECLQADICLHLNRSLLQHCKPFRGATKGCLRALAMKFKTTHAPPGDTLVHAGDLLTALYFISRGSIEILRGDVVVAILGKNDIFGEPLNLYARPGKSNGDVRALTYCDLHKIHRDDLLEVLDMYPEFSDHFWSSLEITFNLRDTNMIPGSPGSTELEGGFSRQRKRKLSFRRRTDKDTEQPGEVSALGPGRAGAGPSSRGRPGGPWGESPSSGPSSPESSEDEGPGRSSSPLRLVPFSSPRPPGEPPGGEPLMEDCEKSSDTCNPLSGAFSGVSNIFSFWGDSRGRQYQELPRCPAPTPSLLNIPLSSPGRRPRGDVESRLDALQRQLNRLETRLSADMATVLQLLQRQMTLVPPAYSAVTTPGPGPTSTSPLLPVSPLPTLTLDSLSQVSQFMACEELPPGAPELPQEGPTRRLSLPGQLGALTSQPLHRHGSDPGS
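U2OS cells transduced with wild-type KCNH2 virus are loaded with FluxOr dye for 45 min, and thallium flux is measured in kinetic reads before and after stimulation buffer. Rate constants are normalized to DMSO controls.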
Chronic BCR inh = blocks chronic active B-cell receptor signaling | ABC-DLBCL IkBa-CBG/CBR reporter, luminescence ratio, 4 h | Potency, µM (top dose mostly 46.1 µM), inactives show top-dose activity change, negative = inhibition, actives largely listed as inhibitors | hit rate 0.05% among 340,000 | AID 493014; active = well fitted inhibition curve with a large enough effect in the signal ratio, with a control signal flat, not every such curve was filed as active; inconclusive = small, poorly fitted or top-dose-only effect, or effect the other way, or a change in a side signal; the % refers to the signal ratio;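 note: potency is the fitted concentration of half-maximal effect; plate controls were basal doxycycline-induced cells for no effect and cells given 10 µM MG132 for full effect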
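Compounds up to 46 uM were incubated four hours with TMD8 cells whose green CBG68 luciferase is fused to IkappaBalpha; red CBR luminescence normalised the signal, and concentration-effect curves were fitted to fusion, red and ratio data.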
ALOX12 inh = inhibitors of human 12S-lipoxygenase ALOX12. P18054. purified 12hLO, xylenol orange hydroperoxide absorbance. Potency, µM (top dose mostly 108 µM), without a hit: top-dose activity change, negative = inhibition, actives largely listed as inhibitors. hit rate 1.1% among 580,000. AID 1671190; active = well fitted inhibition curve with a large enough effect; inconclusive = small, poorly fitted or top-dose-only effect, or another doubt; inactive = no such curve, though single readings can be large or run the other way; note: potency is the fitted concentration of half-maximal effect; % is set by controls: 0 for no effect and ±100 for the full control effect
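Purified human 12hLO (150 nM final) in 25 mM Hepes, 0.01% Triton X-100, pH 7.0 was preincubated 15 min at room temperature with compound. Then 40 uM arachidonic acid was added, 30 min. Hydroperoxide was read by Fe-XO absorbance ratio 573/405 nm.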
KCNH2 3.1 block = KCNH2 3.1 (human) potassium channel inhibition. AID 720553. hit rate 0.95% among 340,000. activity change, % (tested at about 1.8 µM). U2OS KCNH2 3.1, thallium flux FluxOr; hits give low values;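 active = maximum activity change below -70%; inconclusive = maximum activity change from -70% to -50%; inactive = maximum activity change above -50%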;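 note: thallium influx rate constant from kinetic fluorescence after stimulation buffer; % is set by controls: 0 for no effect and ±100 for the full control effect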
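U2OS cells transduced with KCNH2 3.1 mutant virus (1.77 x 10^8 /mL, 4 h), plated overnight at 37 C, loaded 45 min with FluxOr dye plus Red40 quencher. Thallium flux rate constant from kinetic reads after stimulation buffer, normalised to controls.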
Starred values were filed as active, the others as inactive; u = inconclusive; x = no result shown; ! = not confirmed by another sample; [ ] = another dose, or the depositor's remark.

SMILES	LDHA inh	ClpP mod	KCNH2 WT inh	Chronic BCR inh	ALOX12 inh	KCNH2 3.1 block
COCCSc1nc2c(c(=O)[nH]c(=O)n2C)n1CCCc1ccccc1	-7	-3%	-9	-3%	28µM*!	11
COc1cc(-c2ccc(Nc3ccccc3C(=O)O)c(OC)c2)ccc1Nc1ccccc1C(=O)O	25	x	-9	u	35µM*	-3
CO[C@@H]1CCOC[C@H]1NS(=O)(=O)c1ccc(S(C)(=O)=O)cc1	x	x	x	x	33%	x
O=C(O)c1cc2cc(OCc3ccccc3)ccc2[nH]1	1	28µM*	-5	0%	-21%	7
Cc1cc(NC(=O)CN2CCN(C(=O)c3c(F)cccc3F)CC2)no1	1	x	x	x	19%	x
COc1cc(OC)cc(C(=O)OCC(=O)Nc2nnc(-c3ccccc3)o2)c1	1	x	3	x	3%	18
COC(=O)C(N)Cc1ccc(O)c(O)c1 (centres undefined)	21	-2%	5	u	6.3µM*	0
O=C(CSc1ncccn1)N1CCN(C(c2ccccc2)c2ccccc2)CC1	-56*	-2%	-15	u	-24%	-6
COc1ccc(/C=C/c2nnc(NC(=O)COc3ccccc3)s2)cc1	-10	x	1	2%	0%	8
COc1cc(C)cc2oc(=O)c(CC(=O)NCCc3cccc(F)c3)c(C)c12	4	x	x	x	u	x
Fc1cccc(-c2cc3nc4c(c(N5CCC6(CC5)OCCO6)n3n2)CCCC4)c1	-1	28µM*	-2	u	-8%	5
O=C(O)c1cc(Br)ccc1NS(=O)(=O)c1cccc2nsnc12	-47*	-1%	12	11%	u	5
N#Cc1cc(-c2ccc(Cl)cc2)cnc1Sc1ccccc1	-7	u	8	-6%	-3%	-79*
CCCC(=O)N1CCN(Cc2ccc3c(c2)OCO3)CC1	-4	-4%	0	7%	16%	-4
CC(C)C(=O)Nc1ccc2[nH]cc(C(C(=O)O)N3CCN(c4ccccc4)CC3)c2c1 (centres undefined)	7	x	x	x	-21%	x
COc1cc(C(=O)Oc2ccc3c(OC)c4ccoc4nc3c2OC)cc(OC)c1OC	x	x	x	x	-8%	x
CC1(C)CC(=O)c2c(-c3cccs3)n[nH]c2C1	0	25µM*	5	22%	-9%	-13
c1ccc(-c2noc(-c3cccc4ccccc34)n2)cc1	-3	28µM*	7	u	13%	-6
CCSc1nnc(-c2nn(C)c3c2CN(S(=O)(=O)c2ccc4c(c2)CCC4)CC3)n1C	1	x	x	x	u	x
O=C(/C=C/c1c(F)cccc1Cl)N1CCc2ccccc2C1	-1	x	-13	1%	5.6µM*	-15
COc1ccc(C2=Nc3ccccc3N(C(=O)c3ccc(C)cc3)C2C(=O)Nc2c(C)cccc2C)cc1 (centres undefined)	-1	5%	x	x	0.79µM*	x
Cc1cccc(C)c1-n1cccc1/C=C1\SC(=S)N(c2cccc(C(=O)O)c2)C1=O	-8	x	-4	u	45µM*	8
Cc1ccc(NC(=O)CCc2ncc(-c3ccccc3)o2)c(O)c1	17	x	x	x	4%	x
Cc1ccccc1-n1nnnc1SCC(=O)c1ccc(Br)s1	10	x	x	x	25µM*	x
O=C(NNC(=S)NC1CCCCC1)c1ccccc1Br	-8	-5%	-6	u	-4%	23
SMILES	LDHA inh	ClpP mod	KCNH2 WT inh	Chronic BCR inh	ALOX12 inh	KCNH2 3.1 block
CCOC(=O)C1=C(C)c2ccccc2N(C(=O)OC)C1(C)C(=O)OCC (centres undefined)	2	-1%	0	18µM*	u	x
Cc1cccc(NC(=S)/N=C(\N)Nc2nc(C)c3cc(C)ccc3n2)c1	0	-17%	15	-16%	40µM*	-14
O=C(NNC(=S)NC(=O)c1cccc([N+](=O)[O-])c1)c1ccc(Br)cc1	-5	x	-7	3%	40µM*	-10
COc1ccc2c3c([nH]c2c1)[C@H](CO)N(C(=O)C1CCCC1)CC31CCN(C(=O)c2ccncc2)CC1	x	x	x	x	-20%	x
O=c1ccc(-c2cc(-c3cccc4cn[nH]c34)cn3cncc23)c[nH]1	x	x	x	x	32µM*	x
CCOc1ccccc1C1c2[nH]c3ccccc3c2C[C@H]2C(=O)N(C3CCN(Cc4ccccc4)CC3)CC(=O)N12 (some centres undefined)	-6	-6%	-94*	u	-7%	-102*
COc1ccccc1-c1cc(C(F)(F)F)n2ncc(S(=O)(=O)c3ccccc3)c2n1	11	28µM*	13	u	0%	-26
COC(=O)c1ccc(Nc2cc(C)nc3ccc(OC)cc23)cc1	-12	x	x	x	-4%	x
CCN(CC)c1nc(N)c2c(N)nc3c(c2c1C#N)CC(c1ccccc1)O3 (centres undefined)	26	28µM*	24	u	-5%	4
CCNC(=S)NNC(=O)/C=C/c1ccccc1	5	x	x	x	46%	x
CC(=O)N1c2c(ccc3ccccc23)C(C)CC12CCCCC2 (centres undefined)	-3	0%	-2	34%	u	-2
Cc1cc2oc(=O)cc(CN3CCN(CC(=O)N4CCCCC4C)CC3)c2cc1C (centres undefined)	-2	x	x	x	u	x
O=C(c1cccc(NS(=O)(=O)c2ccc(F)c(F)c2)c1)N1CCN(C(c2ccccc2)c2ccccc2)CC1	-4	32µM*	-4	u	2%	-32
COc1ccccc1NC(=O)CN1CCN(CC(=O)Nc2ccc(OCc3ccccc3)cc2)CC1	-4	-1%	-25	-2%	-15%	-79*
OC[C@H]1CCN(Cc2ccc(-c3cccc(Cl)c3Cl)o2)C[C@@H]1O	x	x	x	x	21%	x
O=c1cc(CNCc2ccccc2)c2ccccc2[nH]1	4	x	x	x	-1%	x
O=c1[nH]c2cc3c(cc2cc1C(c1nnnn1CC1CCCO1)N1CCCCCC1)OCCO3 (centres undefined)	14	32µM*	2	-3%	-5%	-3
Cc1ccc(C(=O)/C=C/c2ccc(C(C)C)cc2)cc1[N+](=O)[O-]	-24	x	x	x	-22%	x
O=C(COC(=O)c1cncc(Br)c1)Nc1nnc(-c2ccccc2)o1	-11	-7%	-72*	x	7%	17
C[C@H](NC[C@H](O)CP(=O)(O)Cc1ccccc1)c1ccc(Cl)c(Cl)c1	x	x	x	x	20µM*!	x
CCCCn1c(N)c(N(CC(C)C)C(=O)c2ccncc2)c(=O)[nH]c1=O	-2	-6%	4	16%	-7%	9
CCOc1ccc(Nc2oc(-c3cccs3)nc2C#N)cc1	-5	18µM*	-12	x	22%	4
CS(=O)(=O)N1CCN(c2ccccc2NC(=O)c2ccc(-c3ccc(Br)cc3)o2)CC1	-11	32µM*	-4	u	-5%	-20
COc1ccc(Nc2cc(C)nc(Nc3ccc(NC(=O)CC(C)(C)C)cc3)n2)cc1	4	x	x	x	u	x
CCOC(=O)c1c(NC(=O)Cn2nnc(-c3ccccc3)n2)sc(CC)c1C	6	x	x	x	13µM*	x
C#CCOC(=O)CCC(=O)NCCCCCCCCCCCC	0	x	x	x	15%	x
